Source: ChEMBL document CHEMBL1961873, “Compounds: GSK PKIS; Assays: Nanosyn kinase panel” (2012)

Legend:
[1] = target: T1, Inhibitor of nuclear factor kappa-B kinase subunit epsilon (Homo sapiens) (UniProt Q14164); conditions: at 1 µM;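 further: reported values are averaged percent inhibition figures against human IKKε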
T1 sequence (whole entry): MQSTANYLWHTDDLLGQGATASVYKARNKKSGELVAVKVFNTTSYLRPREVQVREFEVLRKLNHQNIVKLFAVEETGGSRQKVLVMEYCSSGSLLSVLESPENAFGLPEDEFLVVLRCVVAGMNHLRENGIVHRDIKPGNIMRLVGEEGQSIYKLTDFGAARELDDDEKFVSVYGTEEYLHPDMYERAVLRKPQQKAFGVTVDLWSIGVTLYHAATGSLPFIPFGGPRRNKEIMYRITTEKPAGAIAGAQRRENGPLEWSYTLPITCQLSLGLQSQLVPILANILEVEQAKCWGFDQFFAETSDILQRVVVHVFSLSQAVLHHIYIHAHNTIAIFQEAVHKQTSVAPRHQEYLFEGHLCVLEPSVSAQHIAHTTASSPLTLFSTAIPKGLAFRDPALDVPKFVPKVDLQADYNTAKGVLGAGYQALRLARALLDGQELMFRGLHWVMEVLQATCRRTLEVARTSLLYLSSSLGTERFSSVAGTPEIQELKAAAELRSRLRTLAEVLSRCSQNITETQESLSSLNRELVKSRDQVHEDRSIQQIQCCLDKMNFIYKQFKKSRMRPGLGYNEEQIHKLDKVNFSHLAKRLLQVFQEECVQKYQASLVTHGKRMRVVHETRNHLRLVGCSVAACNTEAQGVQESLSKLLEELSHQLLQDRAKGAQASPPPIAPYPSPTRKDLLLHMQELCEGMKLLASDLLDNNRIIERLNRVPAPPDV

[2] = target: T2, Serine/threonine-protein kinase Nek1 (Homo sapiens) (UniProt Q96PY6); conditions: at 0.1 µM
T2 sequence (whole entry): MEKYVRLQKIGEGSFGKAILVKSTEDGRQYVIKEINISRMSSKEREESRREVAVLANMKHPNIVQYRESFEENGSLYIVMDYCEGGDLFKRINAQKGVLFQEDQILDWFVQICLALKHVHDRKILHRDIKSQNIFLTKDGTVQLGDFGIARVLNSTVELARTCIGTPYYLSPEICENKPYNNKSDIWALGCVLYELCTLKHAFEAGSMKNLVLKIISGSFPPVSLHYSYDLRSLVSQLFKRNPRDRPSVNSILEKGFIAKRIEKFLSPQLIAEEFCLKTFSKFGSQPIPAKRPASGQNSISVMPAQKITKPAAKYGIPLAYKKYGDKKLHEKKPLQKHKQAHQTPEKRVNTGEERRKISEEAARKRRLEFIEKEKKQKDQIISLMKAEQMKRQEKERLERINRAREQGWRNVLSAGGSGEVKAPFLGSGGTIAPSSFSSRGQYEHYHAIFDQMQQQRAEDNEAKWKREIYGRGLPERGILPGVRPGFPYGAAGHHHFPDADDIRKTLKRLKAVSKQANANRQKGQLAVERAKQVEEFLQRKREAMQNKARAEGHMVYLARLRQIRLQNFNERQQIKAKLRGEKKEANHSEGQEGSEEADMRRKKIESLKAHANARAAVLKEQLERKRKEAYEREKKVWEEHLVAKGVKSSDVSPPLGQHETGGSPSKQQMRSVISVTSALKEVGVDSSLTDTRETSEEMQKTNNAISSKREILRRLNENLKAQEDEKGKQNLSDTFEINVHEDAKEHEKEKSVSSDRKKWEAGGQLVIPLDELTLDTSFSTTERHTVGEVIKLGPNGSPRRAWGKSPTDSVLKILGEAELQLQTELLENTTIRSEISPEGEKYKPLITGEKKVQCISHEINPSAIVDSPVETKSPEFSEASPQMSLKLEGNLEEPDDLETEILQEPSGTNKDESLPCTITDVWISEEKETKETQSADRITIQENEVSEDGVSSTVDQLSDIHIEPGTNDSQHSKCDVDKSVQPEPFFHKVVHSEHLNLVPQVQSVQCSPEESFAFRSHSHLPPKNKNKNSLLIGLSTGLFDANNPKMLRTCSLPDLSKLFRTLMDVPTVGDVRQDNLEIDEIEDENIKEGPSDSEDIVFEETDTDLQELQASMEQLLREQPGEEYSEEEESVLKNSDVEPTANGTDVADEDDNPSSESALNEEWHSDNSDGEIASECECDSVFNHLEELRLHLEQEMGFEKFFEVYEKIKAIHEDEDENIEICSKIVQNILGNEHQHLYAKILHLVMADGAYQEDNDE

[3] = target: T2, Serine/threonine-protein kinase Nek1 (Homo sapiens); conditions: at 1 µM
[4] = target: T3, Serine/threonine-protein kinase Nek2 (Homo sapiens) (UniProt P51955); conditions: at 0.1 µM
T3 sequence (whole entry): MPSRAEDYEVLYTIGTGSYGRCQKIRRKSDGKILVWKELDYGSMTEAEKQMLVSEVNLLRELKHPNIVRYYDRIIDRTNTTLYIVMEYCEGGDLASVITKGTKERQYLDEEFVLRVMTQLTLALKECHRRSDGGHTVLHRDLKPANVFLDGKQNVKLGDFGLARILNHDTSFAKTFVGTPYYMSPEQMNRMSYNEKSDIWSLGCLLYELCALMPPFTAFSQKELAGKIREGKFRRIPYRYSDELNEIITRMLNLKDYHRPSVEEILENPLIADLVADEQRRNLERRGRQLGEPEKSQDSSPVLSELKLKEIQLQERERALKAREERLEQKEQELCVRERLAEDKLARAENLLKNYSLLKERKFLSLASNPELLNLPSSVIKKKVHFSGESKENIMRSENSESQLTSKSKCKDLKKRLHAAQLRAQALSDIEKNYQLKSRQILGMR

[5] = target: T3, Serine/threonine-protein kinase Nek2 (Homo sapiens); conditions: at 1 µM
[6] = target: Serine/threonine-protein kinase Nek6 (Homo sapiens) (UniProt Q9HC98); conditions: at 0.1 µM
[7] = target: Serine/threonine-protein kinase Nek6 (Homo sapiens) (UniProt Q9HC98); conditions: at 1 µM
[8] = target: Serine/threonine-protein kinase Nek7 (Homo sapiens) (UniProt Q8TDX7); conditions: at 0.1 µM
[9] = target: Serine/threonine-protein kinase Nek7 (Homo sapiens) (UniProt Q8TDX7); conditions: at 1 µM
[10] = target: T4, Serine/threonine-protein kinase Nek9 (Homo sapiens) (UniProt Q8TD19); conditions: at 0.1 µM;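 further: reported value is the mean percent inhibition of NEK9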
T4 sequence (whole entry): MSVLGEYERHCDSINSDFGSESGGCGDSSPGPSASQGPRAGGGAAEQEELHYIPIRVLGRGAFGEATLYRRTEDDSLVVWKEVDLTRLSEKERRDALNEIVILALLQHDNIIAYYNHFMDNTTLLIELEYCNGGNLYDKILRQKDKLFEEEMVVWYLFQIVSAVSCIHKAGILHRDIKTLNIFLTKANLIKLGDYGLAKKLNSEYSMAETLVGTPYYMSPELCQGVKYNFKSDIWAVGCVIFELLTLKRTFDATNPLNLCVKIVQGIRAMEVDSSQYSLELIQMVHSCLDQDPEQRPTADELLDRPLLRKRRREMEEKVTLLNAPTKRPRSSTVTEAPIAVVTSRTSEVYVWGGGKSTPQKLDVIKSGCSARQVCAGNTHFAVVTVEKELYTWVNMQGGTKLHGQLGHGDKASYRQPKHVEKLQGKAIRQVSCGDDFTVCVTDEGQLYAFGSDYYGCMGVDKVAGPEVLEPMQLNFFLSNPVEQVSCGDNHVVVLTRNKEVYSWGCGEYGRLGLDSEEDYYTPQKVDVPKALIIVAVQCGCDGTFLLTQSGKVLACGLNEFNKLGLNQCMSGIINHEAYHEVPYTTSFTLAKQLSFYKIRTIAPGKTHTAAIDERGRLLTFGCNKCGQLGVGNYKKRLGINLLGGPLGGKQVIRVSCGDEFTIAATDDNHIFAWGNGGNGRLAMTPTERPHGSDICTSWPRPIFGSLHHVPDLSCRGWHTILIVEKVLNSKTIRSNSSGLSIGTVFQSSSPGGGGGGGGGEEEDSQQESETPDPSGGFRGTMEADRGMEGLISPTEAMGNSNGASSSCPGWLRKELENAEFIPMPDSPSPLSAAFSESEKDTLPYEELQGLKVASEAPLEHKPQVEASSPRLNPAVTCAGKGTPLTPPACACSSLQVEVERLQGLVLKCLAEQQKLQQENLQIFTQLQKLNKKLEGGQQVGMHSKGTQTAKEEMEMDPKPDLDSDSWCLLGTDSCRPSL

Sequence of Serine/threonine-protein kinase Nek6 (Homo sapiens) (Q9HC98 whole entry): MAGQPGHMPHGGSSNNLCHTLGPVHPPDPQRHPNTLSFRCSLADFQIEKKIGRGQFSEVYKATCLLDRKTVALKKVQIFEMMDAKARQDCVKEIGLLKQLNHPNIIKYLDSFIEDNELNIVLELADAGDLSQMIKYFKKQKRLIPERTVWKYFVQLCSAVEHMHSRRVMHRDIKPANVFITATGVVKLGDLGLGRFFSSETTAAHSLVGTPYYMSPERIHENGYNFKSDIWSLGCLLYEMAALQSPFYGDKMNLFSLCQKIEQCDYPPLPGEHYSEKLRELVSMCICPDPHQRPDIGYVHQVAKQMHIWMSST
Sequence of Serine/threonine-protein kinase Nek7 (Homo sapiens) (Q8TDX7 whole entry, looked up): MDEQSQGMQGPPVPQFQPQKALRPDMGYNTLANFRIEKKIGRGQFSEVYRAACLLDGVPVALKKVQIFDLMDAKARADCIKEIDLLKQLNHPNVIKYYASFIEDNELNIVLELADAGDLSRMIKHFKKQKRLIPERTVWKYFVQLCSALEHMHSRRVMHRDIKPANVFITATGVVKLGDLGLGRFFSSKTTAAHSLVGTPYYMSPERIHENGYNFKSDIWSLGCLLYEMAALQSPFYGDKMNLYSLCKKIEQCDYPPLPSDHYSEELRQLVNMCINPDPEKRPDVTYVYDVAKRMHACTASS

In the case of Oc1cccc(-c2nc(-c3ccccc3)[nH]c2-c2ccncc2)c1, the inhibition [1] is reported as 4.72%, the inhibition [2] is reported as 2.81% and the inhibition [3] is reported as 3.39%. The inhibition [4] was 3.98%, the inhibition [5] was 4.3% and the inhibition [6] was -0.13%. For the same molecule, the inhibition [7] was 4.45%, the inhibition [8] was 4.5% and the inhibition [9] was 5.32%. For the same molecule, the inhibition [10] was 9.92%.

Work on Cc1ccc(NC(=O)CC2CC2)cc1-c1ccc(C(=O)NCC2CC2)cc1 yielded an inhibition [1] of 3.27%, an inhibition [2] of 2.27% and an inhibition [3] of 3.32%. For the same molecule, the inhibition [4] was 3.73%, the inhibition [5] was 3.66% and the inhibition [6] was 2.7%. For the same molecule, the inhibition [7] was 0.33%, the inhibition [8] was 4.87% and the inhibition [9] was 4.36%. For the same molecule, the inhibition [10] was 5.37%.

With CN(C)c1cc2c(Nc3ccc4c(cnn4Cc4ccccc4)c3)ncnc2cn1 the inhibition [1] was 3.38%, the inhibition [2] was 0.59% and the inhibition [3] was 2.49%. It also gave an inhibition [4] of 3.29%, an inhibition [5] of 3.45% and an inhibition [6] of 0.57%. The inhibition [7] was 2.34%, the inhibition [8] was 1.52% and the inhibition [9] was 1.66%. The inhibition [10] was 6.89%.

In the case of N#Cc1cccc(Nc2nccc(-c3cnn4ncccc34)n2)c1, the inhibition [1] is reported as 27.9%, the inhibition [2] is reported as 2.07% and the inhibition [3] is reported as 10.9%. It also gave an inhibition [4] of 1.93%, an inhibition [5] of 6.24% and an inhibition [6] of 3.54%. For the same molecule, the inhibition [7] was 5.8%, the inhibition [8] was -4.91% and the inhibition [9] was 4.18%. It also gave an inhibition [10] of 7%.

Work on Cc1cc(Cl)cc2c1NC(=O)C2=NNc1ccc(S(N)(=O)=O)cc1 yielded an inhibition [1] of 6.95%, an inhibition [2] of 1.58% and an inhibition [3] of 2.35%. For the same molecule, the inhibition [4] was 2.49%, the inhibition [5] was 2.54% and the inhibition [6] was 0.31%. It also gave an inhibition [7] of 1.33%, an inhibition [8] of 1.91% and an inhibition [9] of 1.96%. For the same molecule, the inhibition [10] was 3.08%.

In the case of COc1cc(Nc2nccc(-c3cnn4ncccc34)n2)cc(OC)c1, the inhibition [1] is reported as 28.2%, the inhibition [2] is reported as 2.05% and the inhibition [3] is reported as 19.3%. The inhibition [4] was 2.03%, the inhibition [5] was 12% and the inhibition [6] was -0.86%. The inhibition [7] was 2.06%, the inhibition [8] was 2.07% and the inhibition [9] was 3.54%. The inhibition [10] was 17.3%.

With O=C1Nc2ccc(-c3cccnc3)cc2C1=Cc1cc(Br)c(O)c(Br)c1 the inhibition [1] was 92.1%, the inhibition [2] was 2.32% and the inhibition [3] was 0.46%. The inhibition [4] was 4.11%, the inhibition [5] was 2.79% and the inhibition [6] was 4.82%. For the same molecule, the inhibition [7] was 0.55%, the inhibition [8] was 5.27% and the inhibition [9] was 4.87%. For the same molecule, the inhibition [10] was 6.61%.

In the case of O=C(Nc1ccc(Oc2ccc3[nH]c(NC(=O)c4ccco4)nc3c2)cc1)Nc1cc(C(F)(F)F)ccc1F, the inhibition [1] is reported as -0.41%, the inhibition [2] is reported as 0.66% and the inhibition [3] is reported as 0.27%. The inhibition [4] was 0.32%, the inhibition [5] was 0.28% and the inhibition [6] was -0.01%. The inhibition [7] was -0.32%, the inhibition [8] was 0.83% and the inhibition [9] was 0.99%. The inhibition [10] was -0.1%.
